The results in this text go back to PubChem BioAssay (NCATS).

Molecules are shown by their SMILES. Inconclusive results are not listed. The source made the active and inactive calls. Calls come from the whole dose curve; as a rule, active = well fitted curve in the direction sought with a large enough effect; inconclusive = small, poorly fitted or top-dose-only effect, or another doubt; inactive = no such curve, though single readings can be large; an effect the other way counts as inactive or inconclusive.

One assay has as its target Aldehyde dehydrogenase, mitochondrial (Homo sapiens) (UniProt P05091). Put plainly: qHTS for Inhibitors of the Aldehyde Dehydrogenase Family (ALDH2) Primary screen (AID 2061308).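 Note: plate controls were vehicle for no effect and reference inhibitor for full effect; nearly all actives have a fitted effect of over 55% in size.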 Conditions: ALDH2 enzyme inhibition qHTS, 1536-well; series mostly up to 56 µM; activity change, negative = inhibition: at the top concentration.
For the molecule `Cc1ccc(CNc2ncnc3ccc(-c4sc(C)nc4C)cc23)o1`, the “activity change, negative = inhibition” value is 0.101% (inactive).
The same measure, in the same setting: with `Cc1ccc(OCCn2c(CCNC(=O)/C=C/c3ccccc3Cl)nc3ccccc32)cc1` the figure was -9.88% (inactive).
In the case of `CC(=O)Nc1ccc(C(=O)Nc2ccc(-c3nc4ccccc4[nH]3)cc2)cc1`, the “activity change, negative = inhibition” value is -7.08% (inactive).
As to `Nc1scc2c(C(=O)O)nn(-c3ccccc3)c(=O)c12`, the “activity change, negative = inhibition” value was -21% (inactive).
The same measure, in the same setting: with `CCC(=O)Nc1ccc(OCc2cc(C3Nc4ccccc4C(=O)N3Cc3ccccc3)ccc2OC)cc1` (stereo not drawn) the figure was -2.36% (inactive); with `COc1ccc(O)c(CNc2ccc(S(=O)(=O)Nc3nccs3)cc2)c1`, 9.16% (inactive).
Regarding `O=S(=O)(Nc1cccc2ccccc12)c1ccc(NCc2ccc(Br)cc2O)cc1`, the “activity change, negative = inhibition” value was -12% (inactive).
Consider `Cc1cc(NC(=O)Nc2nnc(-c3cccnc3)s2)ccc1Br`, for which the “activity change, negative = inhibition” value was 8.6% (inactive).
For `Cc1ccc(OCCn2c(CCNC(=O)C3CCC3)nc3ccccc32)cc1`, the “activity change, negative = inhibition” value was 13.8% (inactive).
For `COc1cc(OC)cc(-c2csc(N3CCC(C(N)=O)CC3)n2)c1`, the “activity change, negative = inhibition” value is 11.5% (inactive).
Still for that read-out and setting: with `c1nc(NC[C@@H]2CCCO2)c2cc(-c3ccc4c(c3)OCO4)ccc2n1` the figure was 2.64% (inactive); with `CN(C)c1cccc(N2CCN(c3nn4c(=O)c5ccccc5nc4s3)CC2)c1`, -21% (inactive); with `CC(C)c1ccccc1-c1nc(NCc2ccc(-c3cccnc3)cc2)c2cccn2n1`, -0.0965% (inactive).
On to `NC(=O)C1CCN(c2ncc(Br)s2)CC1`, for which the “activity change, negative = inhibition” value was -24.3% (inactive).
The same measure, in the same setting: then `Cc1cccc(CNc2ccnc(-c3ccccc3C)n2)c1`, with 16.9% (inactive).
For the molecule `O=S(=O)(c1ccc2c(c1)OCCO2)N1CCN(S(=O)(=O)c2cccc[n+]2[O-])CC1`, the “activity change, negative = inhibition” value is -9.39% (inactive).
Take `O=C1Nc2ccccc2C12CC2c1cc(Cl)c(O)c(Cl)c1` (stereo not drawn): the Potency result is “inactive”.
Consider `COc1ccnc(NC(=S)N2CCN(c3cccc(C(F)(F)F)n3)CC2)c1`, for which the “activity change, negative = inhibition” value was -1.89% (inactive).
The same measure, in the same setting: then `O=c1c2ccccc2nc2sc(Nc3cccc(Cl)c3)nn12`, with 12.6% (inactive); and `O=C1CCCC2=C1C(c1cccc(Oc3ccccc3)c1)N=C(Nc1nc3ccccc3o1)N2` (stereo not drawn), with 5.16% (inactive); and `NC(=O)C1CCN(c2nc(-c3ccc4c(c3)CCO4)cs2)CC1`, with 1.09% (inactive).
With `Cc1nc(Nc2nc3ccccc3o2)nc2c1CCCC2`, the “activity change, negative = inhibition” value was -6.23% (inactive).
Still for that read-out and setting: then `O=C([C@H](Cc1ccc(O[S+](=O)([O-])c2ccccn2)cc1)N[S+](=O)([O-])c1cccc2cnccc12)N1CCN(c2ccccc2)CC1`, with -12.5% (inactive).

The target of a further assay is Retinaldehyde dehydrogenase 3 (Homo sapiens) (UniProt P47895). Put plainly: qHTS for Inhibitors of the Aldehyde Dehydrogenase Family (ALDH1A3) Primary screen (AID 2061315).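 Note: plate controls were DMSO vehicle for no effect and reference inhibitor for full effect.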 Conditions: ALDH inhibition qHTS; series mostly up to 56 µM; activity change, negative = inhibition: at the top concentration. (In general: In qHTS, concentration-response curves come from the screen itself.)
Consider `O=C1Nc2ccccc2/C1=C/c1cc(Cl)c(O)c(Cl)c1`, for which the Potency result is “inactive”.
With `CN(CCc1ccco1)c1ncnc2ccc(-c3ccc4c(c3)OCO4)cc12`, the “activity change, negative = inhibition” value is -2.72% (inactive).
As for `Cc1cc(C)nc(NC(=S)N2CCN(c3cc(Cl)cc(Cl)n3)CC2)c1`, the “activity change, negative = inhibition” value is -16.9% (inactive).
Still for that read-out and setting: with `COc1ccc(NC(=O)c2[nH]c(C)c(C(C)=O)c2C)cc1S(=O)(=O)Nc1ccc(C#N)cc1` the figure was -1.43% (inactive).
Turning to `NCCCC[C@H](N)C(=O)Nc1ccc(Cl)cc1C(=O)c1ccc[nH]1`, the “activity change, negative = inhibition” value was 9% (inactive).
Same read-out and setting: then `O=C(O)c1ccc(O)c2ncc(-c3cccc(N4CCOCC4)c3)cc12`, with 4.44% (inactive); and `O=[N+]([O-])c1cccc(CNc2ccc(S(=O)(=O)Nc3nccs3)cc2)c1O`, with 20.4% (inactive); and `O=C1Nc2cc(Cl)ccc2Nc2cscc21`, with -15.6% (inactive).
Still for that read-out and setting: then `OCc1cn(Cc2ccc(O)c3ncccc23)cn1`, with 5.51% (inactive).
Regarding `COc1ccc(C2Nc3ccccc3C(=O)N2CCCN(C)C)cc1COc1c(C)cc(NC(C)=O)cc1C` (stereo not drawn), the “activity change, negative = inhibition” value was 25.3% (inactive).
Turning to `CC(C)Oc1cccc(-c2csc(N3CCC(C(N)=O)CC3)n2)c1`, the “activity change, negative = inhibition” value was 24% [at 171 µM] (inactive).
With `Fc1ccc(NC(=S)Nc2nnc(-c3ccncc3)s2)cc1C(F)(F)F`, the “activity change, negative = inhibition” value was 25.6% (inactive).
In the case of `FC(F)(F)c1cccc(-c2ccc(CNc3nc(-c4ccccc4C(F)(F)F)nc4ccccc34)cc2)c1`, the “activity change, negative = inhibition” value was -18.6% (inactive).
On the same count and under the same terms, with `Cc1ccc(CNc2ccccc2C(=O)Nc2nc(-c3ccccc3)cs2)cc1` the figure was -7.35% (inactive); with `O=C(CSc1ccccc1)Nc1nnc(COc2ccc(Cl)cc2)s1`, 16.7% (inactive).
For `O=C(CNC(=O)c1ccc(Cl)c(C(F)(F)F)c1)OC(C(=O)Nc1cc(C(F)(F)F)ccc1Cl)c1ccccc1` (stereo not drawn), the “activity change, negative = inhibition” value is 9.81% (inactive).
As to `O=C(Nc1ccc(S(=O)(=O)Nc2nccs2)cc1)C1CCC2(CCC2)CC1`, the “activity change, negative = inhibition” value is 14.5% (inactive).
As to `Cc1ccc(CNc2ncnc3ccc(-c4sc(C)nc4C)cc23)o1`, the “activity change, negative = inhibition” value was -10.7% (inactive).
In the case of `Cc1ccc(OCCn2c(CCNC(=O)/C=C/c3ccccc3Cl)nc3ccccc32)cc1`, the “activity change, negative = inhibition” value was -1.91% (inactive).
In the case of `CC(=O)Nc1ccc(C(=O)Nc2ccc(-c3nc4ccccc4[nH]3)cc2)cc1`, the “activity change, negative = inhibition” value was -5.42% (inactive).
`Nc1scc2c(C(=O)O)nn(-c3ccccc3)c(=O)c12`: the “activity change, negative = inhibition” value is -14.5% (inactive).
As for `CCC(=O)Nc1ccc(OCc2cc(C3Nc4ccccc4C(=O)N3Cc3ccccc3)ccc2OC)cc1` (stereo not drawn), the “activity change, negative = inhibition” value was 3.53% (inactive).
On to `COc1ccc(O)c(CNc2ccc(S(=O)(=O)Nc3nccs3)cc2)c1`, for which the “activity change, negative = inhibition” value was 8.82% (inactive).
For `O=S(=O)(Nc1cccc2ccccc12)c1ccc(NCc2ccc(Br)cc2O)cc1`, the “activity change, negative = inhibition” value was -2.46% (inactive).
As to `Cc1cc(NC(=O)Nc2nnc(-c3cccnc3)s2)ccc1Br`, the “activity change, negative = inhibition” value was 11.6% (inactive).
The same measure, in the same setting: with `Cc1ccc(OCCn2c(CCNC(=O)C3CCC3)nc3ccccc32)cc1` the figure was 5.02% (inactive).
Turning to `COc1cc(OC)cc(-c2csc(N3CCC(C(N)=O)CC3)n2)c1`, the “activity change, negative = inhibition” value is -10.4% (inactive).
Same read-out and setting: then `c1nc(NC[C@@H]2CCCO2)c2cc(-c3ccc4c(c3)OCO4)ccc2n1`, with -12.3% (inactive); and `CN(C)c1cccc(N2CCN(c3nn4c(=O)c5ccccc5nc4s3)CC2)c1`, with -16.4% (inactive); and `CC(C)c1ccccc1-c1nc(NCc2ccc(-c3cccnc3)cc2)c2cccn2n1`, with -10.6% (inactive).
`NC(=O)C1CCN(c2ncc(Br)s2)CC1`: the “activity change, negative = inhibition” value is -16.8% (inactive).
As for `Cc1cccc(CNc2ccnc(-c3ccccc3C)n2)c1`, the “activity change, negative = inhibition” value is 22.3% (inactive).
Take `O=S(=O)(c1ccc2c(c1)OCCO2)N1CCN(S(=O)(=O)c2cccc[n+]2[O-])CC1`: the “activity change, negative = inhibition” value is 2.32% (inactive).
On to `O=C1Nc2ccccc2C12CC2c1cc(Cl)c(O)c(Cl)c1` (stereo not drawn), for which the Potency result was “inactive”.
As to `COc1ccnc(NC(=S)N2CCN(c3cccc(C(F)(F)F)n3)CC2)c1`, the “activity change, negative = inhibition” value was 24.1% (inactive).
For `O=c1c2ccccc2nc2sc(Nc3cccc(Cl)c3)nn12`, the “activity change, negative = inhibition” value was 4.03% (inactive).
Consider `O=C1CCCC2=C1C(c1cccc(Oc3ccccc3)c1)N=C(Nc1nc3ccccc3o1)N2` (stereo not drawn), for which the “activity change, negative = inhibition” value is 17.9% (inactive).
On the same count and under the same terms, with `NC(=O)C1CCN(c2nc(-c3ccc4c(c3)CCO4)cs2)CC1` the figure was 26.5% (inactive); with `Cc1nc(Nc2nc3ccccc3o2)nc2c1CCCC2`, 5.99% (inactive); with `O=C([C@H](Cc1ccc(O[S+](=O)([O-])c2ccccn2)cc1)N[S+](=O)([O-])c1cccc2cnccc12)N1CCN(c2ccccc2)CC1`, -12.9% (inactive).
